An excerpt weighted towards active compounds, which were near 19% of everything screened.
Pf growth 48h: P. falciparum growth inhibition at 48 hours (one generation) | Potency, µM (series often up to 28.7 µM), usual class: inhibitors | 310,000 compounds, 5.9% hits | AID 504832 | P. falciparum luciferase growth in erythrocytes, 48 h
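Compounds are pin-transferred into medium, infected erythrocytes (2% hematocrit, 0.1% parasitemia final) are added, and plates sit one parasite generation at 37 C in 5% CO2. Detection reagent is then added and luminescence measured.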
Shiga inhibitor: Shiga toxin inhibition; Vero cells, Shiga toxin protein synthesis inhibition reporter; 290,000 compounds, 9.2% hits; AID 2315; inhibition, % at 38.7 µM; in the data active = inhibition mostly above about 28%, no sharp cut-off; inactive = mostly below about 43%
Marburg entry inh: blocks Marburg virus binding to or entry into cells; 300,000 compounds, 1.8% hits; Marburg virus pseudotyped entry inhibition, cell reporter; Potency, µM (series often up to 37.8 µM), hits mostly inhibitors; calls by dose curve; tested in HEK293 cells
Lassa entry inh: blocks Lassa virus binding to or entry into cells | AID 540256 | Potency, µM (titrated, usually from 37.9 µM), actives largely listed as inhibitors | 300,000 compounds, 1.2% hits | Lassa virus pseudotype entry inhibition, cell reporter; calls by dose curve; tested in HEK293 cells; also: nearly all actives have a fitted effect of over 50% in size
Pf growth 96h: P. falciparum growth inhibition at 96 hours; P. falciparum luciferase reporter growth, 96 h; Potency, µM (series often up to 28.7 µM), usual class: inhibitors; 320,000 compounds, 6.9% hits
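Cell-based qHTS: luciferase-tagged P. falciparum in erythrocytes (2% hematocrit, 0.05% parasitemia final) incubated with compounds for 96 hours, 37 C, 5% CO2; luciferase detection reagent then added and luminescence measured.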
CHX counter: affects cycloheximide protein synthesis inhibition readout, counter-screen. cell reporter, cycloheximide protein synthesis inhibition counterscreen. max response, %. 300,000 compounds, 12% hits; in the data active = max response mostly above about 13%, no sharp cut-off; inactive = mostly below about 14%; also: read at 38.3 µM for the half of the compounds with a filed dose
Numbers stand for hits; ! = not confirmed by another sample. Unless noted, calls follow the shape of the dose curve; as a rule, active = well fitted inhibition curve with a large enough effect; inconclusive = small, poorly fitted or top-dose-only effect, or another doubt; inactive = no such curve, though single readings can be large or run the other way.

How did CN(C)CCCN1c2ccccc2C(C)(C)c2ccccc21 do in these assays?
Pf growth 48h: inconclusive; Pf growth 96h: 17µM

Results for CC(Oc1ccc(-c2ccccc2)c(F)c1)c1ccn(S(=O)(=O)c2ccc(F)cc2)n1 (centres undefined) ?
Pf growth 48h: inconclusive; Shiga inhibitor: inactive; Marburg entry inh: inconclusive; Lassa entry inh: inactive; Pf growth 96h: inconclusive; CHX counter: inactive

What do the screens show for `Nc1n[nH]c(N)c1N=Nc1ccc(F)cc1`?
Pf growth 48h: inactive; Shiga inhibitor: inactive; Pf growth 96h: inactive; CHX counter: 33

What do the screens show for `CC(C)OC(=O)Nc1ccc2c(c1)N(C(=O)CCN(C)C)c1ccccc1CC2`?
Pf growth 48h: inactive; Shiga inhibitor: inactive; Pf growth 96h: inactive; CHX counter: inactive

How did Cc1nnc(SCC(=O)Nc2nonc2C)s1 do in these assays?
Pf growth 48h: inactive; Shiga inhibitor: inactive; Marburg entry inh: inactive; Lassa entry inh: inactive; Pf growth 96h: inactive; CHX counter: inactive

What do the screens show for `CC1(C)Cc2ccccc2C(N)=C1C#N`?
Pf growth 48h: inactive; Shiga inhibitor: inactive; Marburg entry inh: inactive; Lassa entry inh: inactive; CHX counter: inactive

How did C=CCn1c(CSc2nc3ccccc3s2)nnc1SCC(=O)NCc1ccccc1 do in these assays?
Shiga inhibitor: inactive; Marburg entry inh: inconclusive; Lassa entry inh: inactive; Pf growth 96h: 10µM; CHX counter: inactive

How did CC(CN(C)Cc1ccccc1)OC(=O)c1ccc2c(c1)OCCO2 (centres undefined) do in these assays?
Pf growth 48h: inactive; Shiga inhibitor: inactive; Marburg entry inh: inconclusive; Lassa entry inh: inactive; Pf growth 96h: inactive; CHX counter: 31.5

What do the screens show for `Cc1onc(-c2c(F)cccc2Cl)c1C(=O)Nc1ccccc1N1CCOCC1`?
Pf growth 48h: 1.9µM; Shiga inhibitor: inactive; Marburg entry inh: inactive; Lassa entry inh: inactive; Pf growth 96h: 2.6µM; CHX counter: inactive

What do the screens show for `Cc1cc(C)nc(SCC(=O)Nc2ncc(Cc3cccc(Cl)c3)s2)n1`?
Pf growth 48h: inactive; Shiga inhibitor: inactive; Marburg entry inh: inactive; Lassa entry inh: inconclusive; Pf growth 96h: inconclusive; CHX counter: inactive

Results for O=C(NCCCN1CCN(CCCNC(=O)c2cccc(Cl)c2)CC1)c1cccc(Cl)c1 ?
Pf growth 48h: inconclusive; Shiga inhibitor: inactive; Marburg entry inh: inconclusive; Lassa entry inh: inactive; Pf growth 96h: 12µM; CHX counter: inactive

Results for CCn1cc(C(=O)NCc2ccc(Cl)cc2)c(=O)c2cc(S(=O)(=O)N(C)C3CCCCC3)ccc21 ?
Marburg entry inh: 2.8µM; Lassa entry inh: inconclusive

Results for CCNC(=O)c1ccc(NC(=O)CC2SC(N3CCCC3)=NC2=O)cc1 (centres undefined) ?
Pf growth 48h: inactive; Marburg entry inh: inactive; Lassa entry inh: inactive; Pf growth 96h: inactive

Results for NCC(CP(=O)(O)O)c1ccc(Cl)cc1 (centres undefined) ?
Marburg entry inh: inactive; Lassa entry inh: inconclusive

Results for O=C1C=CC2C3C(=O)N(c4ccccc4)C(=O)C3C1N2Cc1ccccc1 (centres undefined) ?
Marburg entry inh: inconclusive; Lassa entry inh: 25µM

What do the screens show for `COc1ccc(-n2c(SC(CN3CCCCC3)CN3CCCC3=O)nc3ccccc3c2=O)cc1` (centres undefined)?
Pf growth 48h: inconclusive; Shiga inhibitor: inactive; Marburg entry inh: inconclusive; Lassa entry inh: inconclusive; Pf growth 96h: inconclusive; CHX counter: inactive

Results for CN(C)c1cc[n+](CC(=O)Nc2ccc(Oc3ccccc3)cc2)cc1 ?
Pf growth 48h: inconclusive; Shiga inhibitor: inactive; Marburg entry inh: 9.2µM; Lassa entry inh: inconclusive; Pf growth 96h: inconclusive; CHX counter: inactive

How did Cc1cc(C)n(CCC(=O)Nc2ccc3c(c2)OCCO3)n1 do in these assays?
Pf growth 48h: inactive; Shiga inhibitor: 45; Pf growth 96h: inactive; CHX counter: 15

What do the screens show for `Fc1ccc(CSc2nnc3ccccn23)c(Cl)c1`?
Pf growth 48h: inactive; Shiga inhibitor: 96; Marburg entry inh: inconclusive; Lassa entry inh: inconclusive; Pf growth 96h: inactive; CHX counter: 44

How did O=C1C(Nc2ccccc2)=C(N2CCCCC2)C(=O)c2ccccc21 do in these assays?
Pf growth 48h: 0.47µM; Shiga inhibitor: 72; Marburg entry inh: inconclusive; Lassa entry inh: inactive; Pf growth 96h: inactive; CHX counter: 31

Results for O=C(Nc1ccc(C2=NCCN2)cc1)c1ccc(Cl)c(C(=O)Nc2ccc(C3=NCCN3)cc2)c1 ?
Pf growth 48h: 2.3µM; Shiga inhibitor: inactive; Pf growth 96h: 0.21µM; CHX counter: inactive

Results for COc1ccc2[nH]cc(CCN)c2c1 ?
Pf growth 48h: inconclusive; Shiga inhibitor: inactive; Marburg entry inh: inconclusive; Lassa entry inh: inconclusive; Pf growth 96h: inactive; CHX counter: inactive

Results for Cc1ccc2c(CN3CCC(C(N)=O)CC3)cc(=O)oc2c1C ?
Pf growth 48h: inactive; Shiga inhibitor: inactive; Marburg entry inh: inactive; Lassa entry inh: inactive; Pf growth 96h: inactive; CHX counter: inactive

Results for CCC(C)NS(=O)(=O)c1ccc(NC(=O)c2ccc([N+](=O)[O-])cc2Cl)cc1 (centres undefined) ?
Pf growth 48h: inactive; Shiga inhibitor: inactive; Marburg entry inh: inactive; Lassa entry inh: inconclusive; Pf growth 96h: inconclusive; CHX counter: inactive

Results for CCOc1ccc(/C=C/c2nc(C#N)c(NCCCN(C)C)o2)cc1 ?
Pf growth 48h: inconclusive; Shiga inhibitor: inactive; Marburg entry inh: inconclusive; Lassa entry inh: inconclusive; Pf growth 96h: inactive; CHX counter: inactive

What do the screens show for `COc1ccc(-c2nsc(SCC(=O)NCC3CCCO3)n2)cc1` (centres undefined)?
Pf growth 48h: inactive; Shiga inhibitor: 65; Marburg entry inh: inactive; Lassa entry inh: inactive; Pf growth 96h: inconclusive; CHX counter: 32

What do the screens show for `Cc1nc2c(c(C)c1CCC(=O)Nc1cccc(C(F)(F)F)c1)c(=O)n(C)c(=O)n2C`?
Marburg entry inh: inactive; Lassa entry inh: inactive

How did O=P(O)(O)OP(=O)(O)OP(=O)(O)O do in these assays?
Pf growth 48h: inactive; Pf growth 96h: inactive

What do the screens show for `Cc1ccc(-c2nnc3c4ccccc4c(C)nn23)cc1NC(=O)c1ccccc1Cl`?
Marburg entry inh: inactive; Lassa entry inh: inactive

How did COc1ccc(CNc2oc(-c3cccc4ccccc34)nc2C#N)cc1 do in these assays?
Pf growth 48h: inactive; Shiga inhibitor: inactive; Marburg entry inh: inactive; Lassa entry inh: inactive; Pf growth 96h: inactive; CHX counter: inactive

How did O=C(c1ccccc1F)N1CCN(S(=O)(=O)c2ccc(S(=O)(=O)N3CCCCCC3)cc2)CC1 do in these assays?
Pf growth 48h: 12µM; Shiga inhibitor: inactive; Marburg entry inh: inactive; Lassa entry inh: inactive; Pf growth 96h: inactive; CHX counter: inactive

Results for O=C(CN1C(=O)C2C3C=CC(C3)C2C1=O)OCC(=O)c1ccc(Cl)c([N+](=O)[O-])c1 (centres undefined) ?
Marburg entry inh: inactive; Lassa entry inh: inconclusive

What do the screens show for `O=C(Nc1ccc2c(c1)OCO2)c1ccc(COc2ccc3c(c2)CCC3)o1`?
Pf growth 48h: inactive; Shiga inhibitor: 44.6; Marburg entry inh: inactive; Lassa entry inh: inactive; Pf growth 96h: inactive; CHX counter: 43.0

What do the screens show for `CCOC(=O)C1=C(C)Nc2ccccc2N=C1NC(=O)/C=C/c1ccc(OC)cc1OC`?
Pf growth 48h: inconclusive; Shiga inhibitor: inactive; Marburg entry inh: inactive; Lassa entry inh: inconclusive; Pf growth 96h: inconclusive; CHX counter: inactive

Results for CN(Cc1ccccc1)C(=O)COC(=O)c1cc(Cl)nc(Cl)c1 ?
Pf growth 48h: inactive; Shiga inhibitor: inactive; Marburg entry inh: inactive; Lassa entry inh: inactive; Pf growth 96h: inactive; CHX counter: inactive

Compound activity (PubChem BioAssay)
